The values below come from ChEMBL document CHEMBL2218924, “A broad activity screen in support of a chemogenomic map for kinase signalling research and drug discovery” (Biochem J, 2013).

In experiment [1] the target is T1, Ephrin type-A receptor 3 (Homo sapiens) (UniProt P29320).
T1 sequence (whole entry): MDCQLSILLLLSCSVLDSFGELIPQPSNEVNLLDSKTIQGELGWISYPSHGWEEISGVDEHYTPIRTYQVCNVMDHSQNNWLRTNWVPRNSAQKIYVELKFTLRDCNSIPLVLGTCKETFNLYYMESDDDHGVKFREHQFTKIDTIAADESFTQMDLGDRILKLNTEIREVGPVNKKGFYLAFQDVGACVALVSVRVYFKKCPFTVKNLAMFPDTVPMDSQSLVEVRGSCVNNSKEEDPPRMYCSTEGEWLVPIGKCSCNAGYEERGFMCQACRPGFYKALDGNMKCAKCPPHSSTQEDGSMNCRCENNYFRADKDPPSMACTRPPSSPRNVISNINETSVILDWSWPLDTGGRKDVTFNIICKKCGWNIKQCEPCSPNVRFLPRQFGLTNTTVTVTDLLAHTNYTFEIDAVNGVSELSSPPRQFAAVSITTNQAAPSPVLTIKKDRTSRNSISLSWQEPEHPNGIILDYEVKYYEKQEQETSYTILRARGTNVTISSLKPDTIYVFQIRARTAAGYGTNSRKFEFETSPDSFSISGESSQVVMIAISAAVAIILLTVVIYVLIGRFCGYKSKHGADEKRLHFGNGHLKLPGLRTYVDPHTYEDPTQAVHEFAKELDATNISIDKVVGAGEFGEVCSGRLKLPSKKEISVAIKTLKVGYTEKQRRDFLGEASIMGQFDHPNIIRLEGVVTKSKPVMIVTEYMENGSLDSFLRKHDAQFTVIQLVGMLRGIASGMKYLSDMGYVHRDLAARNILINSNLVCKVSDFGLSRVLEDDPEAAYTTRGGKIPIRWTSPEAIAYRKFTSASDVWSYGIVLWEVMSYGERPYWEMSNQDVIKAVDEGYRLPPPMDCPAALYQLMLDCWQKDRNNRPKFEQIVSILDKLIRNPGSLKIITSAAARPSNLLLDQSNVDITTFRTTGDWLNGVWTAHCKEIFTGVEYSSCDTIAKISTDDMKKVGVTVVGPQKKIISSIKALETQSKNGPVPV
As to conditions: at 10 µM.

In experiment [2] the target is Ephrin type-A receptor 4 (Homo sapiens) (UniProt P54764). As to conditions: at 1 µM.
For experiment [3] the target is unchanged. As to conditions: at 10 µM.
The target of experiment [4] is Ephrin type-A receptor 5 (Homo sapiens) (UniProt P54756). The following applies: at 1 µM.
For experiment [5] the target is unchanged. As to conditions: at 10 µM.
The target in experiment [6] is Ephrin type-A receptor 7 (Homo sapiens) (UniProt Q15375). As to conditions: at 1 µM.
The target is the same in experiment [7]. The following applies: at 10 µM.
The target in experiment [8] is T2, Ephrin type-A receptor 8 (Homo sapiens) (UniProt P29322).
T2 sequence (whole entry): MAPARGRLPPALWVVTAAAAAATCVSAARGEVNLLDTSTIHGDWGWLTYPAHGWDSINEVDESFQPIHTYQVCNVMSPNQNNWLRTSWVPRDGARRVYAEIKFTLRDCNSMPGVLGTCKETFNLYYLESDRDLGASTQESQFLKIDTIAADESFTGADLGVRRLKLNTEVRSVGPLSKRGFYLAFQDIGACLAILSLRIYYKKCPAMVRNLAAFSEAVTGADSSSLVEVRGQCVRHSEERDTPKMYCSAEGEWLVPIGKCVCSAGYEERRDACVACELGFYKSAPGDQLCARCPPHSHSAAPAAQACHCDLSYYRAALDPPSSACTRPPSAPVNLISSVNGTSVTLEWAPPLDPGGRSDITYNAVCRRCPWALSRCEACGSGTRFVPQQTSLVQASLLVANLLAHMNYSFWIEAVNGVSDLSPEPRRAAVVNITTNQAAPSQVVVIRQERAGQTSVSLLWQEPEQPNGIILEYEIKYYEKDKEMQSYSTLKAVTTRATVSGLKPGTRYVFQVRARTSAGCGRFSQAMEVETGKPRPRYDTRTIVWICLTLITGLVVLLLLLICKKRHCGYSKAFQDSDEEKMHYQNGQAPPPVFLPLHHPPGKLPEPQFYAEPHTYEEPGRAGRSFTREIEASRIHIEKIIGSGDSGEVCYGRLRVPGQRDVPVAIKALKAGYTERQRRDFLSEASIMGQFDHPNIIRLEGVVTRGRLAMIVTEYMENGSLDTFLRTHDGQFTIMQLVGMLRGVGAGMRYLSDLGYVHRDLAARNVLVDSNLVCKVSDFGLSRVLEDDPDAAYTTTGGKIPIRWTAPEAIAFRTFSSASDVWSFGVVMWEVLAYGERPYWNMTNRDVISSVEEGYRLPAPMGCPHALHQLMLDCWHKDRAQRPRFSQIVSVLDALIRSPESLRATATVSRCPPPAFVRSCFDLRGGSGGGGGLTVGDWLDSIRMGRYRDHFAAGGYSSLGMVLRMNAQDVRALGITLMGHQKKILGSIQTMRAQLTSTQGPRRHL
The following applies: at 1 µM.

For experiment [9], the target named is T2, Ephrin type-A receptor 8 (Homo sapiens). The following applies: at 10 µM.
Experiment [10] addresses T3, Ephrin type-B receptor 1 (Homo sapiens) (UniProt P54762).
T3 sequence (whole entry): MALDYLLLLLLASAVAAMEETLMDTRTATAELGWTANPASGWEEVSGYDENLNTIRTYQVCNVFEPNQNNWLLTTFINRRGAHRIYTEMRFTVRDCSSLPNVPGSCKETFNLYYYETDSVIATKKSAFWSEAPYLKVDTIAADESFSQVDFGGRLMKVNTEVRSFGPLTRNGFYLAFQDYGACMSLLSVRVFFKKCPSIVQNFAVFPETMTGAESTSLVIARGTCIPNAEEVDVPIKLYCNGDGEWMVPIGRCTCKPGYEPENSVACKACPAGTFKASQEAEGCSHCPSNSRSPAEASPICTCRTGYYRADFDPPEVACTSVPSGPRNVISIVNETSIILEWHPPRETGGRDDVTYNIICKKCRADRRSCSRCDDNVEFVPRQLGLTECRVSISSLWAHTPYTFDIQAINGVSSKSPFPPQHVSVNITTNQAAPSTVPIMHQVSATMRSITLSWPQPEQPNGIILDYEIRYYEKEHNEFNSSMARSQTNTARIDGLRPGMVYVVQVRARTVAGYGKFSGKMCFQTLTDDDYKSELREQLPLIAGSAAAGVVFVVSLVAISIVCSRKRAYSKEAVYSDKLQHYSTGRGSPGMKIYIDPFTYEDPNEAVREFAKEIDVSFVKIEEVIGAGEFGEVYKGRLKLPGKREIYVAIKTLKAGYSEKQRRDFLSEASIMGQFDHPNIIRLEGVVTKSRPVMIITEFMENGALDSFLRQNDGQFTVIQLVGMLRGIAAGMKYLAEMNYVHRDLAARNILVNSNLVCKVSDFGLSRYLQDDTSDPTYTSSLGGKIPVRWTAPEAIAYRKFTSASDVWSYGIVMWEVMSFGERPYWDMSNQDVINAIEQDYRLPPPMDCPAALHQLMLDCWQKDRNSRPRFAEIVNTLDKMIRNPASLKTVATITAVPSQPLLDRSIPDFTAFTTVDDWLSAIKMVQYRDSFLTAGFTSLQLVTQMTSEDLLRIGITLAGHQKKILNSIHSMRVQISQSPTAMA
The following applies: at 1 µM.

Sequence of Ephrin type-A receptor 7 (Homo sapiens) (Q15375 28-998 limits assumed): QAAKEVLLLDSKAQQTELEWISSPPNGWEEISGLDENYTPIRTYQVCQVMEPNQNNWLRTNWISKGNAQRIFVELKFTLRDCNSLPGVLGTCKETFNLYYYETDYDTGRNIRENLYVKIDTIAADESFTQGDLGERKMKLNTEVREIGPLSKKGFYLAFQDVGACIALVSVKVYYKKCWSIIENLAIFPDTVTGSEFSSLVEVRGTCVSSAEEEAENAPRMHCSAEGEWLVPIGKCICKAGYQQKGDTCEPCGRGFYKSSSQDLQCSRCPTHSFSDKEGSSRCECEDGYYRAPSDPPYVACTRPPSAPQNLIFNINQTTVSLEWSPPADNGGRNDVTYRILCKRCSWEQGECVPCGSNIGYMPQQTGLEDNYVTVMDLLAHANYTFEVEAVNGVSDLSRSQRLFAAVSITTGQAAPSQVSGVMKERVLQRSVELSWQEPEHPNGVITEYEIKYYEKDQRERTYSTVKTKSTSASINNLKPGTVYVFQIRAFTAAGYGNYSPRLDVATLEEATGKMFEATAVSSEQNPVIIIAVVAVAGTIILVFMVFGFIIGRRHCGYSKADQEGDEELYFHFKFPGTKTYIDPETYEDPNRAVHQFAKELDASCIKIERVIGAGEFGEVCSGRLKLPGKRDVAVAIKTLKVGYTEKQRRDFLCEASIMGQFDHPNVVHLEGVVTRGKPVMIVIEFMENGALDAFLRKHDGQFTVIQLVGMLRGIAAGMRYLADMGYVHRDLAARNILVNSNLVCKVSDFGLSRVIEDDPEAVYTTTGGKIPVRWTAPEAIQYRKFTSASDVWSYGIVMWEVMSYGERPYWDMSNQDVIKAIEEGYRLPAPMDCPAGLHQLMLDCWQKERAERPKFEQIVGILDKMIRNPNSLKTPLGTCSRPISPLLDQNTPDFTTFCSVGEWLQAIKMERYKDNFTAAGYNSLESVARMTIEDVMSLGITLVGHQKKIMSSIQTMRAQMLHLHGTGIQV
Sequence of Ephrin type-A receptor 5 (Homo sapiens) (P54756 whole entry): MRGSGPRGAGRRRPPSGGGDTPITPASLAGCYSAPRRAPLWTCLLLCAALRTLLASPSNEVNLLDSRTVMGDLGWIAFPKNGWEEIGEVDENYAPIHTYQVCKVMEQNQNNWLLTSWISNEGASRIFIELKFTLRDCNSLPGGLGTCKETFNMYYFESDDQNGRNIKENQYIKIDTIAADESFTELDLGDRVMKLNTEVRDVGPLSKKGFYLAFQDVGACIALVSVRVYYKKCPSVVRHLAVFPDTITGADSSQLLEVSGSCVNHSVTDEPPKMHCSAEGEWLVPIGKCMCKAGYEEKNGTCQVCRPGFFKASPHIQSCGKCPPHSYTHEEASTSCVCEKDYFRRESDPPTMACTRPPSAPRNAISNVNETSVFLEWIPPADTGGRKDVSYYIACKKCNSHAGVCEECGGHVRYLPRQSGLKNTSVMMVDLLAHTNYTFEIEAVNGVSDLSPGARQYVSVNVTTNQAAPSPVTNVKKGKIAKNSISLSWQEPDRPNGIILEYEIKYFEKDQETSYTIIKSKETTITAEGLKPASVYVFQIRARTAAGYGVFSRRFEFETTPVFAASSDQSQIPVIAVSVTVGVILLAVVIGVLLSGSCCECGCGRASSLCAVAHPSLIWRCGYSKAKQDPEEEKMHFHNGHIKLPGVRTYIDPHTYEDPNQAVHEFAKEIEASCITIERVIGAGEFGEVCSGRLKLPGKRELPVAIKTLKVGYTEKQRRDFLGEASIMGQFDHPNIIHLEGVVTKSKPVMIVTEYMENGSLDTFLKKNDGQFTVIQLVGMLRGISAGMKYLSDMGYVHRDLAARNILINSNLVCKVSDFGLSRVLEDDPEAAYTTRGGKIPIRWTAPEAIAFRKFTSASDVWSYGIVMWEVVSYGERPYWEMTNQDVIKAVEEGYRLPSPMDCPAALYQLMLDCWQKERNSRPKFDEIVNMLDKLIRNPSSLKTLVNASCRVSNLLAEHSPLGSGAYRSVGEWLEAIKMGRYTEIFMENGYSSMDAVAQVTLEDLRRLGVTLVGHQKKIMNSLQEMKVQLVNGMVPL
Sequence of Ephrin type-A receptor 4 (Homo sapiens) (P54764 whole entry): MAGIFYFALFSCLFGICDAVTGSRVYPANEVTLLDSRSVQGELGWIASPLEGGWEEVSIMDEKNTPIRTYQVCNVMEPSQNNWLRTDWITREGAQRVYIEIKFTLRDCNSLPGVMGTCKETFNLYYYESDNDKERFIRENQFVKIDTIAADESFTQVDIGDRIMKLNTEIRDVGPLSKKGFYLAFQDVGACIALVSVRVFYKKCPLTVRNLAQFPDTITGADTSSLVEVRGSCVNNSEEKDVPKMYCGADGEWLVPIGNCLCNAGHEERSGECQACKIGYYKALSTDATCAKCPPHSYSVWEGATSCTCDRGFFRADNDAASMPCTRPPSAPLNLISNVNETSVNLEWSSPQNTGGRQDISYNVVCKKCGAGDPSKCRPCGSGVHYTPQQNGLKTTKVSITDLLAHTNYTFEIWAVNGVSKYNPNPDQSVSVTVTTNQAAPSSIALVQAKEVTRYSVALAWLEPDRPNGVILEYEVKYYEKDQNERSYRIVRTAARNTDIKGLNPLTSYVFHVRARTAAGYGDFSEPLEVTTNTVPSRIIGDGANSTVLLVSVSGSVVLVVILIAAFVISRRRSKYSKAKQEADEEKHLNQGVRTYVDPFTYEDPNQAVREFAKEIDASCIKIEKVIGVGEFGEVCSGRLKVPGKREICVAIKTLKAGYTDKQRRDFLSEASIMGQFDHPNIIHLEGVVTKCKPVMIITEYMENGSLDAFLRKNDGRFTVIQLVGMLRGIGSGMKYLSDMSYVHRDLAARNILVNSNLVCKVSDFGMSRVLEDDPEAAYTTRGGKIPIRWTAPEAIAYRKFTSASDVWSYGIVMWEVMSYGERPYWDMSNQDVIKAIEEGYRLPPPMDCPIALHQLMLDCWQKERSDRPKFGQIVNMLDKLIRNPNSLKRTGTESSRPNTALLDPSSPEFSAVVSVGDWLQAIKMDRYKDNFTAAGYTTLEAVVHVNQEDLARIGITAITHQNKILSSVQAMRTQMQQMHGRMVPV

For `O=[N+]([O-])/C=C/c1ccc2c(c1)OCO2`, the residual activity in experiment [1] is 95%; in [2], 112%; in [3], 100%; in [4] it was 103%; in [5] it was 93%; in experiment [6], 95%. The residual activity came to 89% in experiment [7], 100% in [8], 103% in experiment [9] and 115% in experiment [10].
